Assay outcomes: PubChem, several laboratories
m-calpain inh: inhibitors of pig calpain II, primary screen, biochemical, fluorogenic peptide substrate, 1536-well; AID 1236, 2008; 0.37% of 220,000 active; inhibition, % at 16 µM; purified calpain II, 30 min;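 active = inhibition above about 50%, limit read from the data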
Mcl-1 Bim block: inhibitors of Bim peptide binding to Mcl-1, primary screen, biochemical, bead-based flow cytometry, multiplex | Induced myeloid leukemia cell differentiation protein Mcl-1 (Homo sapiens), Q07820 | Bim peptide-Mcl-1 binding | inhibition, % at 10 µM | 0.1% of 190,000 active; in the data active = inhibition above about 40%;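 note: 0% = no compound tracer wells and 100% = peptide blocker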
Target sequence (Q07820 whole entry, looked up): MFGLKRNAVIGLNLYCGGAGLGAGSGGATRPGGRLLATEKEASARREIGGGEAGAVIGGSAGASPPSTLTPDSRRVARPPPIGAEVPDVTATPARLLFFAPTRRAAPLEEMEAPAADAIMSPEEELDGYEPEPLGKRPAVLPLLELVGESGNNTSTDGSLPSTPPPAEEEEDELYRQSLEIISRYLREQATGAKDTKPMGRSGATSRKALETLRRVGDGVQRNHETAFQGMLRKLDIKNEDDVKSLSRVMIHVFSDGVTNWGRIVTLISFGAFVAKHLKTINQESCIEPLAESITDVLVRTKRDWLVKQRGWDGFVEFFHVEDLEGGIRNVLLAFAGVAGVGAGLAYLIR
Mcl1 Bid PPI: Mcl-1/Bid binding inhibitors, primary screen, biochemical, TR-FRET, 1536-well | Induced myeloid leukemia cell differentiation protein Mcl-1 (Homo sapiens), Q07820 | 0.97% of 220,000 active | TR-FRET Mcl-1/Bid-Dy647 peptide binding | inhibition, % at 21.7 µM;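 active = compounds that cut the binding signal by more than half at the single screening dose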;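 note: His-tagged Mcl-1 with europium anti-His antibody binding Bid BH3 peptide; 0% = Mcl-1 plus peptide wells and 100% = peptide-only wells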
Mcl1 Noxa PPI: Mcl-1/Noxa binding inhibitors, primary screen, biochemical, TR-FRET, 1536-well; Induced myeloid leukemia cell differentiation protein Mcl-1 (Homo sapiens), Q07820; TR-FRET Mcl-1/Noxa peptide binding, 2 h; inhibition, % at 21.7 µM; 1.5% of 220,000 active; AID 1022, 2008;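 active = compounds that cut the protein-peptide binding signal by more than 50% relative to plate controls in a single-dose test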;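 note: His-tagged Mcl-1 with rhodamine Noxa BH3 peptide and terbium anti-His antibody; 0% = Mcl-1 plus Noxa peptide wells and 100% = peptide-only wells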
NCF1 inh: p47phox/p22phox peptide binding inhibitors, primary screen, biochemical, uHTS, NADPH oxidase regulatory subunit. 0.53% of 220,000 active. Neutrophil cytosol factor 1 (Homo sapiens), P14598. fluorescence polarization, 2 h. AID 1274, 2008. inhibition, % at 24.7 µM;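 active = inhibition above about 30%, limit read from the data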;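 note: 0% = p47phox with labelled peptide and 100% = labelled peptide alone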
14-3-3 Bad PPI: inhibitors of 14-3-3 zeta/Bad binding, primary screen, biochemical, TR-FRET, bovine 14-3-3 zeta. inhibition, % at 21.7 µM. TR-FRET 14-3-3zeta/Dy647-pBad peptide displacement, 1 h. 14-3-3 protein zeta/delta (Bos taurus), P63103. 0.71% of 220,000 active;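 active = inhibition above about 70%, limit read from the data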;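 note: 0% = full 14-3-3 plus peptide FRET controls and 100% = background without 14-3-3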
Target sequence (P63103 whole entry, looked up): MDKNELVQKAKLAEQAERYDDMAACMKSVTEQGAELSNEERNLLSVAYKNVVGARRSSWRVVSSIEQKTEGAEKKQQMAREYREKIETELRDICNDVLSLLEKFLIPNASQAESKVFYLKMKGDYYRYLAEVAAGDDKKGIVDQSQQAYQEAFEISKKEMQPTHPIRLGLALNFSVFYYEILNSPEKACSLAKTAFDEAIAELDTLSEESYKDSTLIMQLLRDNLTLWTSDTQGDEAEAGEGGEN
* marks the source's active call; other numbers are inactive results; i = inactive; x = no result shown; [ ] = remark or other dose. Hits are enriched below; roughly 3.4% of the tested compounds scored in any of these assays.

SMILES	m-calpain inh	Mcl-1 Bim block	Mcl1 Bid PPI	Mcl1 Noxa PPI	NCF1 inh	14-3-3 Bad PPI
CCN1CCN(C(c2cc(OC)ccc2OC)c2nnnn2Cc2ccccc2)CC1 (stereo unspecified)	7.0	2.0	-19.3	29.0	-11.7	79.3*
O=S(=O)(Cc1ccccc1)c1cnc2ccccc2n1	-33.7	-7.0	23.1	-5.5	-6.1	21.2
COCCCn1c(C)nnc1-c1cnn(-c2ccccc2)c1N	-8.5	1.0	-38.1	15.9	1.1	-6.0
O=[N+]([O-])c1ccc2[nH]c(O)c(N=NC(=S)Nc3cccnc3)c2c1	-44.3	x	26.4	100.2*	-0.9	33.2
CCOc1cccc(CNc2ccc(O)cc2)c1OCc1ccccc1Cl	6.6	0.0	-10.7	7.0	1.1	-0.4
CCCn1nc(NC(=O)c2cccs2)c2cc3ccccc3nc21	-27.5	0.0	18.4	14.9	-17.6	76.8*[fluorescence artefact?]
Cc1cc(NC(=S)N(Cc2cccc(Br)c2)CC2CCC(C(=O)O)CC2)ccc1Cl (stereo unspecified)	53.4*	-2.0	-35.6	24.1	-12.6	-2.0
C1CN(CC2CCN(c3nc4nonc4nc3N3CCSCC3)CC2)CCO1	-8.9	0.0	-11.6	2.8	33.8*	-16.3
C#CCN1C(=O)S/C(=C/C=C/c2ccc(N(C)C)cc2)C1=O	18.1	-4.0	-38.9	44.4	43.5*	-9.6
O=C(NCCOCc1ccccc1)C(c1ccccc1)c1ccccc1	17.6	15.0	-3.3	0.3	-5.5	-2.3
CC1(c2ccccc2)CC(C)(C)n2c(O)c(C3=NC(=S)NC3=O)c3cccc1c32 (stereo unspecified)	-2.5	x	21.6	60.2*	7.3	11.3
C=CCNC(=S)N/N=C/c1ccc(C)cc1C	38.2	0.0	-41.4	17.0	-2.1	-18.3
Cc1c([N+](=O)[O-])c(C(=O)Sc2ccc(Br)cc2)nn1C	19.6	x	-1.2	35.2	39.1*	9.0
C#CCOCCOCCOCCNc1nc(N2CCN(C(=O)C([C@@H](C)CC)n3cc(C(N)CC(C)C)nn3)CC2)nc(N2CCN(C(=O)[C@H](CCC(=O)O)n3cc(C(N)CC(C)C)nn3)CC2)n1 (stereo partly specified)	-13.8	0.0	3.2	-11.9	x	13.8
CC(C)N(Cc1nc(-c2ccccc2)no1)C(=O)c1ccc([N+](=O)[O-])cc1	-17.7	0.0	-20.9	10.5	3.2	-9.4
CC1=NOC(=O)/C1=C/c1ccc(N(C)C)cc1	18.6	-2.0	-32.5	23.6	180.7*	-14.2
CCOc1ccc(Nc2nc(N)nc(CSC(=S)N3CCOCC3)n2)cc1	8.1	x	-16.2	14.2	125.5*	-6.5
O=C(Nc1cccc(NC(=O)C2C3CC4OC(=O)C2C4C3)c1)c1ccccc1 (stereo unspecified)	0.5	-1.0	-27.1	1.1	-12.8	-6.3
COc1ccc(-c2ccc(C(c3c(C)[nH][nH]c3=O)c3c(C)[nH][nH]c3=O)o2)c([N+](=O)[O-])c1	-1.7	-1.0	-76.9	24.6	42.5*	-11.6
COc1ccc(C2CC(C)(c3ccc(OC)cc3OC)Nc3ccccc3N2)c(OC)c1 (stereo unspecified)	-50.9	-6.0	-33.0	9.3	-9.4	-14.8
C/C=C(\C)CN1CCN(c2ccccc2F)CC1	-0.3	-5.0	53.4*	24.5	-3.0	13.5
CCN1C(=O)c2cccc3c(S(=O)(=O)Nc4ccccc4OC)ccc1c23	4.9	-5.0	75.2*	21.4	-1.4	-7.8
O=C(N/N=C/c1ccc(Cl)c([N+](=O)[O-])c1)c1cc(-c2ccc3c4c(cccc24)CC3)n[nH]1	-62.5	x	22.8	64.2*	3.6	22.9
Cc1ccc(C(C(=O)NCc2ccco2)N(Cc2ccco2)C(=O)CNC(=O)c2ccco2)cc1 (stereo unspecified)	-8.8	-5.0	-30.9	12.2	67.2*	5.8
COc1ccc(N=Cc2sc(O)c3ccccc23)cc1	0.6	-6.0	-20.0	-16.3	-36.1	-33.0
SMILES	m-calpain inh	Mcl-1 Bim block	Mcl1 Bid PPI	Mcl1 Noxa PPI	NCF1 inh	14-3-3 Bad PPI
CC(C)(C)c1ccc(S(=O)(=O)N(CCCN2CCOCC2)Cc2cccs2)cc1	-16.4	-5.0	45.0	31.6	0.2	63.0
Cc1sc2nc(CSc3ccc([N+](=O)[O-])c(C(F)(F)F)c3)[nH]c(=O)c2c1C	-1.4	0.0	-18.4	32.4	-112.9	-9.6
N#C/C(=C\c1ccc(O)c([N+](=O)[O-])c1)c1nc2ccccc2s1	0.7	1.0	16.3	66.2*	-59.6	41.0
COc1ccccc1Nc1nc(NCC2CCCO2)c2ccccc2n1 (stereo unspecified)	19.8	-1.0	2.0	34.4	-20.0	-3.8
O=[N+]([O-])c1cccc(C=Nc2cc3c(cc2Br)OCCO3)c1	23.3	-8.0	-97.0	-2.6	-3.2	3.3
O=C(c1cc([N+](=O)[O-])ccc1N1CCCCC1)N1CCCC1	18.8	-12.0	-9.5	7.8	5.7	0.6
O=C(O)c1cccc2cccnc12	1.1	-5.0	0.0	1.1	-10.3	-0.9
COc1cccc(CN2CCC(N(CCc3ccccc3)Cc3ccccc3)CC2)c1OC	31.2	-3.0	-15.8	6.0	-2.9	34.0
CN1CCN(CCC(=O)N2c3ccccc3Sc3ccc(C(F)(F)F)cc32)CC1	-12.4	5.0	14.9	18.9	-9.9	80.2*
O=C(NCc1ccccc1)C1CCN(S(=O)(=O)c2ccc(Cl)cc2)CC1	21.3	-1.0	-12.5	6.6	0.5	-10.5
Nc1nc(CCOc2ccc(F)cc2)cs1	-9.4	-1.0	-37.9	8.5	39.5*	-5.8
O=C(COc1ccccc1[N+](=O)[O-])NCCC1=CCCCC1	22.4	0.0	-12.1	17.9	0.3	4.2
COc1cc(C(=O)NCC(c2ccccc2)N(C)C)ccc1OCC(=O)N1CCOCC1 (stereo unspecified)	-5.2	-4.0	4.2	-7.9	1.8	1.8
CC(C)[C@H](NC(=O)NCCC1=CCCCC1)C(=O)O	-14.0	x	93.7*	-0.6	-9.1	2.1
CCCCCSc1nnc2c(n1)OC(c1cccn1C)N(C(C)=O)c1ccccc1-2 (stereo unspecified)	-3.9	0.0	97.6*	6.5	-5.6	-9.7
N#Cc1c(-c2ccccc2)cc(-c2ccco2)c(C#N)c1N	i	-1.0	14.3	73.7*	-53.5	11.8
S=C(N/N=C/c1ccc2c(c1)OCO2)NC1CC2CCC1C2 (stereo unspecified)	30.9	x	-23.2	16.1	-18.6	-7.2
CCCCNC(C(=O)Nc1ccc([N+](=O)[O-])cc1Br)c1ccccc1 (stereo unspecified)	-0.1	-2.0	20.8	36.8	-0.2	71.1*
Cc1ccc(S(=O)(=O)Nc2ccccc2C(=O)Nc2nc(-c3ccc(F)cc3)cs2)cc1	-58.8	-8.0	-7.6	11.7	-87.8	-26.5
CCOC(=O)c1cc(-c2ccc(C)cc2)n(CCC(=O)N2CCN(c3ccccn3)CC2)c1C	-19.8	-5.0	-25.8	9.4	-10.6	-7.9
